Drawing on PubChem BioAssay AID624202 (National Center for Advancing Translational Sciences (NCATS), 2012), this text covers Potency for one compound.

Screen size: about 380,000 compounds; about 4,000 (1.1%) were called active. About 3% were inconclusive and are not listed. The call rests on the fitted dose curve; in most records, active means well fitted activation curve with a large enough effect; inconclusive means small, poorly fitted or top-dose-only effect; inactive means no such curve, though single readings can be large or run the other way. Many of the other results were omitted from the sample, so actives are more common in it than they were.
Potency means the concentration at half of the fitted maximal effect.

This assay in a line: qHTS Assay to Identify Small Molecule Activators of BRCA1 Expression. Further: nearly all actives have a fitted effect of over 80% in size. The settings on record: MCF7-BRCA1-FFLuc reporter, luminescence, 48 h. An excerpt: Functionally, BRCA1 has been implicated in a wide array of cellular activities, including DNA damage repair, cell-cycle checkpoint control, growth inhibition, apoptosis, transcriptional regulation, chromatin remodeling, protein ubiquitylation, and mammary stem cell self-renewal and differentiation. Reduction in BRCA1 levels is associated with an increase in tumor growth and resistance to anti-estrogenic agents, such as tamoxifen, while an increase in BRCA1 expression leads to cell growth arrest and apoptosis. […] The frequent loss of BRCA1 expression in invasive breast cancers in the absence of somatic mutation has been attributed to numerous mechanisms, including hypermethylation of the BRCA1 promoter, exaggerated ubiquitylation of BRCA1 protein, and improper intracellular localization. […]
5microl of MCF7-BRCA1-FFLuc cell suspension (400 cells/microl in phenol-red free MEM) are dispensed into Greiner white solid bottom 1536-well assay plates, yielding a final well density of 2000 cells/well. […] The NCGC in-house luciferase substrate reagent, Buglite, is then added (2.5microl) and plates incubated for 15 minutes, before being transferred to a ViewLux high-throughput CCD imager (PerkinElmer) wherein single end-point measurements of luminescence are acquired using a clear filter. […]
Turning to `O=C(OCC(=O)c1cccs1)C1=COCCO1`, the Potency is 15.8 µM (active).
